An excerpt weighted towards active compounds, which were near 0.87% of everything screened.
RGS4 inh = human RGS4 inhibition. P49798. Transcreener GDP fluorescence polarization, RGS4-accelerated GTP hydrolysis. Potency, µM (doses to about 114 µM), inactives show at the highest dose activity change, negative = inhibition, actives largely listed as inhibitors. actives 0.039% (n = 390,000); note: nearly all actives have a fitted effect of over 75% in size
Target sequence (P49798 whole entry, looked up): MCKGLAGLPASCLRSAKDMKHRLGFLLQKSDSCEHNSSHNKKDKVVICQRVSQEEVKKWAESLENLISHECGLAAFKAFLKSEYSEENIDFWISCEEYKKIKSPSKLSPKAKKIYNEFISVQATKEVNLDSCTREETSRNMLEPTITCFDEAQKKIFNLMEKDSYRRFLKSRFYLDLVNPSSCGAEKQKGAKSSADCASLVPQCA
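MLSMR compounds (23 nl, pin-transferred) preincubated 10 min at room temperature with a 500nM (2x) first reagent, then RGS4 at 900nM (2x) plus Transcreener GDP mix added; fluorescence polarization (620/688 nm) read before and after 90 min at 30 °C.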
TDP1 inh = inhibitors of human tyrosyl-DNA phosphodiesterase TDP1. Q9NUW8. recombinant TDP1, AlphaScreen DNA substrate cleavage. Potency, µM (top dose mostly 130 µM), for inactives: at the highest dose activity change, negative = inhibition, hits mostly inhibitors. actives 0.28% (n = 350,000). AID 485290; note: nearly all actives have a fitted effect of over 40% in size
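Recombinant human Tdp1 (E. coli-expressed, 1 nM final) preincubated with compounds 15 min at room temperature, then 5'-biotin/3'-phosphotyrosine-FITC DNA substrate (15 nM final) added for 5 min. AlphaScreen beads (10 ug/ml final) added 10 min; cleavage lowers signal.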
RECQ1 inh = RECQ1 (human) helicase inhibition. P46063. RECQ1 DNA unwinding, red fluorescence kinetic read. Potency, µM (titrated, usually from 57.3 µM), for inactives: at the highest dose activity, negative = inhibition, usual class: inhibitors. actives 0.54% (n = 240,000). AID 2549;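 note: plate controls were vehicle for no effect and no enzyme for full effect; nearly all actives have a fitted effect of over 30% in size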
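RECQ1T1 50 nM; forked duplex (20 bp + 30-nt ss tails) 200 nM, ATP 2 mM final; pH 8.0, 2 mM MgCl2, 2.5 ug/ml poly(dI-dC); 15 min compound preincubation; discontinuous kinetic read over 2 h at RT.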
APEX1 inh = inhibitors of human APE1 endonuclease | P27695 | recombinant APE1, TAMRA/BHQ-2 abasic DNA cleavage fluorescence | Potency, µM (highest dose often 65.8 µM), for inactives: at the top dose activity change, negative = inhibition, hits mostly inhibitors | actives 0.35% (n = 350,000);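 note: plate controls were vehicle for no effect and reference inhibitor for full effect; nearly all actives have a fitted effect of over 55% in size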
Target sequence (P27695 whole entry, looked up): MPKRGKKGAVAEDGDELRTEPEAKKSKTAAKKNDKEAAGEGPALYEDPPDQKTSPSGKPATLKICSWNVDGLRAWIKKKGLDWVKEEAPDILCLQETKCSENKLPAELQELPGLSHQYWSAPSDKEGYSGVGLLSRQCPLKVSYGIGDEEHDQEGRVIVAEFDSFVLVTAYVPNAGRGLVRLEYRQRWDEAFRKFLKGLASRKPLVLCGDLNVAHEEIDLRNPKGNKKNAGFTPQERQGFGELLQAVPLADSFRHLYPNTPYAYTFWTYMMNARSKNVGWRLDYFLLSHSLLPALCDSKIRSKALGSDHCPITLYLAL
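Compound pre-exposure to 0.75 nM APE1, 15 min at ambient temperature. Reaction initiated with 50 nM TAMRA/BHQ-2 THF substrate, read immediately in kinetic mode, 525 nm excitation, 598 nm emission.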
BLM helicase inh = inhibitors of human Bloom syndrome helicase BLM; actives 0.2% (n = 350,000); Potency, µM (titrated, usually from 56.1 µM), for inactives: at the top dose activity change, negative = inhibition, usual class: inhibitors; recombinant BLM DNA unwinding, fluorescence dequenching;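 note: plate controls were vehicle for no effect and no enzyme for full effect; nearly all actives have a fitted effect of over 35% in size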
KAT2A inh = GCN5L2 (KAT2A) acetyltransferase inhibition; Q92830; GCN5L2 HAT assay, ThioGlo1 CoA-SH fluorescence; Potency, µM (top dose mostly 58.9 µM), inactives show top-dose activity change, negative = inhibition, most hits filed as inhibitors; actives 0.21% (n = 390,000); AID 504327
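Compounds, pin-transferred from DMSO stocks, meet 20nM GCN5L2 for 15 min before the reaction begins with H3(1-25) peptide (75uM) and acetyl-CoA (70uM). Thiol-reactive ThioGlo1 reports CoA release over 20 min at room temperature.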
* = called active by the depositor; i = inactive; ? = inconclusive; nt = no result given; ! = not active in a repeat; [ ] = remark or other dose. Calls come from the whole dose curve; as a rule, active = well fitted curve in the direction sought with a large enough effect; inconclusive = small, poorly fitted or top-dose-only effect, or another doubt; inactive = no such curve, though single readings can be large; an effect the other way counts as inactive or inconclusive. Unless noted, % is set by controls: 0 for no effect and ±100 for the full control effect; potency is the fitted concentration of half-maximal effect.

SMILES	RGS4 inh	TDP1 inh	RECQ1 inh	APEX1 inh	BLM helicase inh	KAT2A inh
CCOC(=O)CN1C(=O)S/C(=C\c2ccc(-c3ccc(C(=O)O)c(Cl)c3)o2)C1=O	-8%	8.9µM*	nt	15µM*	-2%	?
COc1cc(OC)c(C2CC(=O)N3CN(c4ccccc4)CSC3=C2C#N)cc1OC (stereo not drawn)	?	6%	8%	-6%	-5%	?
O=C(CSc1nc2ccccc2c(=O)n1-c1ccccc1)NC(=O)CN1CCCC1=O	-11%	22µM*	i	?	-10%	2%
O=C(CSc1nnc(NC2CCCCC2)s1)Nc1ccc2c(c1)C(=O)c1ccccc1C2=O	8%	7%	-14%	?	-5%	-7%
CCN(CC)N=Nc1ccc(C(=O)O)cc1	-29%	3%	-8%	4%	5%	-2%
Cc1ccc(N)cc1O	-15%	-4%	-4%	-11%	nt	-6%
CNS(=O)(=O)c1cccc(C(=O)NCC2(N3CCCCC3)CCCCC2)c1	11%	50µM*	nt	-19%	-2%	-2%
O=C(c1cccc(-n2cccc2)c1)N1CCN(S(=O)(=O)c2ccccc2)CC1	-34%	nt	nt	1.5µM*	nt	?
CC(C)(C)N[S+](=O)([O-])c1cccc(-c2nnc(SCC(=O)Nc3ccc(C(=O)O)cc3)n2-c2ccccc2)c1	nt	nt	nt	8%	nt	nt
COc1ccc(C2Nc3ccccc3C(=O)N2Cc2ccccc2OC)cc1COc1ccc(NC(C)=O)cc1 (stereo not drawn)	nt	-5%	nt	nt	nt	nt
COc1ccc(NC(=O)COC(=O)c2ccc(C)c(S(=O)(=O)N3CCCCC3)c2)cc1	7%	40µM*	nt	-41%	nt	-5%
O=c1c(-c2ccccc2)nc2cnc(N3CCNCC3)nc2n1Cc1cccs1	nt	nt	-5%	3%	4%	-29%
CN(Cc1ccccc1)c1nc(-c2ccc(F)cc2)cc(C(F)(F)F)n1	-1%	22µM*	nt	nt	-3%	-7%
O=C(c1ccc(OCCCc2cnc[nH]2)cc1)C1CC1	13%[56.9 µM]	11%	-12%	-3%	-6%	-2%
O=C1CCCC2=C1C1(CCSCC1)N=C(Nc1nc3ccccc3o1)N2	nt	0%	nt	nt	nt	nt
O=C(Cc1cccs1)OCC(=O)c1ccco1	-3%	nt	-21%	28µM*	0%	-5%
O=C(CNC(=O)c1cccs1)NCC(=O)OCc1ccccc1Cl	-10%	2%	-3%	-1%	-1%	3.2µM*
CC/C=C\C/C=C\C/C=C\CCCCCCCC(=O)O	?	5µM*!	1.8µM*!	-35%	?	10µM*!
CCc1cc2c(s1)c1cnn(Cc3ccccc3F)c(=O)c1n2C	nt	-1%	nt	nt	nt	nt
Cc1c(P(=S)(c2ccccc2)c2ccccc2)c2ccccc2n1C(=O)Cc1ccccc1	nt	0%	nt	nt	nt	nt
CCOC(=O)Cc1cc(=O)n2[nH]c(-c3ccccc3)cc2n1	16%	3%	-5%	-1%	-11%	1%
O=c1c2cc(Br)cc(Br)c2oc2nc3n(c(=O)c12)CCCS3	nt	-4%	-7%	2%	-5%	-2%
Cc1cccc(C2=NN(c3ccccc3)[C@@H](C(=O)N3CCOC3=O)[C@@H]2c2ccc(F)cc2)c1	3%	-5%[56.1 µM]	i	18%	-13%[75.6 µM]	32µM*
COc1ccc(/C=C(\C#N)c2nc3ccc(C)cc3[nH]2)cc1Oc1ccc(C(F)(F)F)cc1[N+](=O)[O-]	3%	8%	9%	-6%	-7%	2.8µM*
COc1ccc(OC)c(C2CC(=O)N3CN(c4cccc(Cl)c4C)CSC3=C2C#N)c1 (stereo not drawn)	?	5%	-5%	1%	-6%	25µM*
Cc1ccc(-c2cc(C(=O)N3CCOCC3)c3ccccc3n2)o1	?	1%	nt	10%	nt	22µM*
CCCC[C@H]1CCCO[C@@](C(=O)NCc2cc(C)n(C)n2)(C(F)(F)F)C1	-11%	9%	i	-7%	-3%	nt
COc1cc(N=Nc2cccc(S(N)(=O)=O)c2)c2ccccc2c1N	-20%	9%	i	?	4µM*	-10%
COc1cccc(C2(O)CC(C(F)(F)F)=NN2C(=O)c2ccccn2)c1 (stereo not drawn)	10%	3%	-14%	1%	-6%	25µM*
